# Test results: article PMC7862700, “An all-to-all approach to the identification of sequence-specific readers for epigenetic DNA modifications on cytosine”
# How the values were obtained:
# Assay in all cases: DAPPL (digital affinity profiling via proximity ligation, sequencing); 10 mM Tris-HCl pH 7.5, 50 mM NaCl, 1 mM DTT, 4% glycerol, room temperature, 30 min; GST-TFs on glutathione beads, 16-mer random dsDNA library, 0.1% formaldehyde crosslink after washing; high values mean tight binding
# [1] = target: T1, FLI1 (Homo sapiens, UniProt Q01543 1-452); conditions: protein: recombinant; tags: N-terminal GST; dsDNA, one strand shown
# T1 sequence: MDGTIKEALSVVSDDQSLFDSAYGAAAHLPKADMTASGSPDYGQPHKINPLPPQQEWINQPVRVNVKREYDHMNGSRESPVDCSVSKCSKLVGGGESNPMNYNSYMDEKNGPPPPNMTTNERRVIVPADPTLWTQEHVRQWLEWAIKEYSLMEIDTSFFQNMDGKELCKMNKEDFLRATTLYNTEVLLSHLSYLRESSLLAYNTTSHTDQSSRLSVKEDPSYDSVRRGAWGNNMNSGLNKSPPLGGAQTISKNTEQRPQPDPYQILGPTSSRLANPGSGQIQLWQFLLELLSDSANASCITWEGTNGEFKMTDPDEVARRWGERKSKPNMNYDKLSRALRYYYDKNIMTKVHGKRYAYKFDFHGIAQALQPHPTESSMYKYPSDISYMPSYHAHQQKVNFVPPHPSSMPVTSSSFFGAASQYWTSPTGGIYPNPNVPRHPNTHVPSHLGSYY
# Summary of the method: (§1)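 Sequencing on an Illumina NextSeq500 followed washing, crosslinking with 0.1% formaldehyde, proximity ligation (BsaI/T4 ligase, 1 h, 37 °C) and PCR amplification of pools that had been incubated for 30 min at room temperature with 200 nmole of a random double-stranded 16-mer DNA library in Tris/NaCl/DTT/glycerol buffer. Each pool held DNA-barcoded human transcription factors, expressed in yeast as GST fusions and captured on glutathione beads, plus a tag-only sample. Binding signal is a hexamer's read frequency for a factor divided by its frequency in the tag-only sample.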
# [2] = target: T2, ELK1 (Homo sapiens, UniProt P19419 1-428); conditions: protein: recombinant; tags: N-terminal GST; dsDNA, one strand shown
# T2 sequence: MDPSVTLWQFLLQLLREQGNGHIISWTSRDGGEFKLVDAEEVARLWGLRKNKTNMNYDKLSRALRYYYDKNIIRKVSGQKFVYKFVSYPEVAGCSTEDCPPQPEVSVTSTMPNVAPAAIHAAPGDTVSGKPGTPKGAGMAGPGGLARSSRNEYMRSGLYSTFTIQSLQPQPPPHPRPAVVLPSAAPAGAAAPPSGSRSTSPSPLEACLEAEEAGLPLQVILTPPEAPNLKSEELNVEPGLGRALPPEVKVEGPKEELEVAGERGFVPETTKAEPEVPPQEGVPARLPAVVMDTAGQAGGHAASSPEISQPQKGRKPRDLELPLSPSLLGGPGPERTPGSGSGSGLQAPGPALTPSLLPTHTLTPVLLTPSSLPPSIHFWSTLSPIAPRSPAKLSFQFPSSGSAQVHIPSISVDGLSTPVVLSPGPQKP
# Summary of the method: as §1
# [3] = target: T3, GABPA (Homo sapiens, UniProt Q06546 1-454); conditions: protein: recombinant; tags: N-terminal GST; dsDNA, one strand shown
# T3 sequence: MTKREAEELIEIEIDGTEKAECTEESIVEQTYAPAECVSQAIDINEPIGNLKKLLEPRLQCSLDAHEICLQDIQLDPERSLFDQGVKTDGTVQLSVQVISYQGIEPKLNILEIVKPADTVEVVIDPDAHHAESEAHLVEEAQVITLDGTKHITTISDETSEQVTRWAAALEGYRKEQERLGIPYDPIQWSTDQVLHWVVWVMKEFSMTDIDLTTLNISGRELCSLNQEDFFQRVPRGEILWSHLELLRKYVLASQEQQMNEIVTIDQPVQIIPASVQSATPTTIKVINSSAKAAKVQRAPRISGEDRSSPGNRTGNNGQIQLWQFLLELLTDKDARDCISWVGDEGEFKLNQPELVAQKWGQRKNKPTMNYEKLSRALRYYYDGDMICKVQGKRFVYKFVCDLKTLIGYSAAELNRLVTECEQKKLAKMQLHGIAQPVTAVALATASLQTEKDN
# Summary of the method: as §1
# [4] = target: T4, ERG (Homo sapiens, UniProt P11308 1-479); conditions: protein: recombinant; tags: N-terminal GST; dsDNA, one strand shown
# T4 sequence: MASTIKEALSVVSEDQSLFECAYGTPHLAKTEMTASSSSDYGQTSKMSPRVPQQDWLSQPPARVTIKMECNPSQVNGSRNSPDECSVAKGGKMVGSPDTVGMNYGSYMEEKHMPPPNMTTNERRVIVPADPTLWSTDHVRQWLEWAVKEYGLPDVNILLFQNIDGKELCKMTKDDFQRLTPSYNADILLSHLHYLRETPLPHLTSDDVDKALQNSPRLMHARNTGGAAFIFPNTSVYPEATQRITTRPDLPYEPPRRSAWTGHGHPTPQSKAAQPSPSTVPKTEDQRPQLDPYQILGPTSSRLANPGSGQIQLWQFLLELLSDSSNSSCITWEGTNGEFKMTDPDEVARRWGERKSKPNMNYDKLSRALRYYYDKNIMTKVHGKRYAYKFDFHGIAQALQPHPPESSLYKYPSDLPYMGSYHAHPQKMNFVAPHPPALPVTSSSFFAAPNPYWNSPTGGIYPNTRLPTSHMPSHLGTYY
# Summary of the method: as §1
# [5] = target: ELF1 (Homo sapiens, UniProt P32519 1-619); conditions: protein: recombinant; tags: N-terminal GST; dsDNA, one strand shown
# Sequence of ELF1 (P32519 whole entry): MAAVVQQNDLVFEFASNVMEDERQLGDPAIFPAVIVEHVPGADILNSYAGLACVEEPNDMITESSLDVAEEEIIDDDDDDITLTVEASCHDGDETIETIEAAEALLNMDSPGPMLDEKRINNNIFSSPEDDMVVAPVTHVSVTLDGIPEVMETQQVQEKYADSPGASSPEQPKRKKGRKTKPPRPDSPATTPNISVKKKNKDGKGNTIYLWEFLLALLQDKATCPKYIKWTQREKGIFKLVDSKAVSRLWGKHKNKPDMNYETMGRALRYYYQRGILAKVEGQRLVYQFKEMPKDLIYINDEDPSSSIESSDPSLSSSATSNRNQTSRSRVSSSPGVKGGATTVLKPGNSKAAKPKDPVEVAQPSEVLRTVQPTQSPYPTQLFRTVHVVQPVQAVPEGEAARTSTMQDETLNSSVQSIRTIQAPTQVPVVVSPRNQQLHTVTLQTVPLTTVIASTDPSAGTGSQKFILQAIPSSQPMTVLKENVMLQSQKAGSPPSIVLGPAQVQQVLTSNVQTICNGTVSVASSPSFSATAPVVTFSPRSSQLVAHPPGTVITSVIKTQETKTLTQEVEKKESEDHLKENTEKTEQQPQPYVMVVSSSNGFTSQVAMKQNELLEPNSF
# Summary of the method: as §1
# [6] = target: T5, EHF (Homo sapiens, UniProt Q9NZC4 1-300); conditions: protein: recombinant; tags: N-terminal GST; dsDNA, one strand shown
# T5 sequence: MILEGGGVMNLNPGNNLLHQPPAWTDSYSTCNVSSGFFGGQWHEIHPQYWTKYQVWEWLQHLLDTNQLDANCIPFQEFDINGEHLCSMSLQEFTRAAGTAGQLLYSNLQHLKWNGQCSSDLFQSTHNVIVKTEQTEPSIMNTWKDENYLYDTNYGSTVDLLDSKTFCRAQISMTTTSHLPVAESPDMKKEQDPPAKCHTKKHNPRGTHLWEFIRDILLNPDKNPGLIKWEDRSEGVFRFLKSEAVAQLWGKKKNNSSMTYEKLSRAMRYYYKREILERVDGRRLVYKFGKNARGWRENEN
# Summary of the method: as §1
# [7] = target: SPI1 (Homo sapiens, UniProt P17947 1-270); conditions: protein: recombinant; tags: N-terminal GST; dsDNA, one strand shown
# Summary of the method: as §1
# [8] = target: SPIB (Homo sapiens, UniProt Q01892 1-262); conditions: protein: recombinant; tags: N-terminal GST; dsDNA, one strand shown
# Sequence of SPIB (Q01892 whole entry): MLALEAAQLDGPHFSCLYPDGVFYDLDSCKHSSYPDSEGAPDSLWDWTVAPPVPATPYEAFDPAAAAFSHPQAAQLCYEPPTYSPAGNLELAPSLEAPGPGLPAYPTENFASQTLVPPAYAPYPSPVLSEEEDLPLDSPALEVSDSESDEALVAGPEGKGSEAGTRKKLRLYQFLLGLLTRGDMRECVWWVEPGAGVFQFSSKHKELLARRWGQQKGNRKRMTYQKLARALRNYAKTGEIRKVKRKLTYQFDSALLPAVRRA
# Summary of the method: as §1
# [9] = target: T6, ELK3 (Homo sapiens, UniProt P41970 1-407); conditions: protein: recombinant; tags: N-terminal GST; dsDNA, one strand shown
# T6 sequence: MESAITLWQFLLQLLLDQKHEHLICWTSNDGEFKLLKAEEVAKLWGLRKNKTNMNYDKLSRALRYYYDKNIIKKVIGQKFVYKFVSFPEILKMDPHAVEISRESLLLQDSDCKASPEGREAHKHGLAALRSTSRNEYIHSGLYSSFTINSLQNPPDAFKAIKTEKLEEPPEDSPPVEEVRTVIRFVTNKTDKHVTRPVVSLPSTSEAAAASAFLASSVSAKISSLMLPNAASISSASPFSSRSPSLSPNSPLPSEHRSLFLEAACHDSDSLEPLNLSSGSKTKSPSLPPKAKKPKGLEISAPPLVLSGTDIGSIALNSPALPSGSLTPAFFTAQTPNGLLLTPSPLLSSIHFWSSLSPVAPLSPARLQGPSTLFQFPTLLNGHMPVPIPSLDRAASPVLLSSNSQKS
# Summary of the method: as §1
# [10] = target: T7, FEV (Homo sapiens, UniProt Q99581 1-238); conditions: protein: recombinant; tags: N-terminal GST; dsDNA, one strand shown
# T7 sequence: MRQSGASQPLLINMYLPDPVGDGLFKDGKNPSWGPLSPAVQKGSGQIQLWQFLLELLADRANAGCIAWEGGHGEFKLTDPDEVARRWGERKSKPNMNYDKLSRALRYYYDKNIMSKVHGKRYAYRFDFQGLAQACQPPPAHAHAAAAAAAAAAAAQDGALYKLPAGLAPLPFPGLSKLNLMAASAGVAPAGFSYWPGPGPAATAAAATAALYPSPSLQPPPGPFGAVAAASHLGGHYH
# Summary of the method: as §1
# [11] = target: ETV5 (Homo sapiens, UniProt P41161 1-510); conditions: protein: recombinant; tags: N-terminal GST; dsDNA, one strand shown
# Sequence of ETV5 (P41161 whole entry): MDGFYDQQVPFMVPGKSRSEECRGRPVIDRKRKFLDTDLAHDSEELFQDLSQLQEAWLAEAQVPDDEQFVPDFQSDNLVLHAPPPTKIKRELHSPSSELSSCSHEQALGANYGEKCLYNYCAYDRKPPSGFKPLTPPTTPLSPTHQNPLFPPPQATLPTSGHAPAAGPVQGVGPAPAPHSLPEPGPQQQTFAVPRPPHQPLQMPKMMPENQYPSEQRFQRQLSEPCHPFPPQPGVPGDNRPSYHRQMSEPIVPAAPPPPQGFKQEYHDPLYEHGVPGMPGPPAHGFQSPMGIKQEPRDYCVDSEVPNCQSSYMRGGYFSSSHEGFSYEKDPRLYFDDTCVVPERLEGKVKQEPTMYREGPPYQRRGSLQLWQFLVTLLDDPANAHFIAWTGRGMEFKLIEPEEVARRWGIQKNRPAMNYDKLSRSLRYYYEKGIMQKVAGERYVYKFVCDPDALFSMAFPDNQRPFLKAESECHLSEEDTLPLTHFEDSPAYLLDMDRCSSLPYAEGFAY
# Summary of the method: as §1
# [12] = target: HSF1 (Homo sapiens, UniProt Q00613 1-529); conditions: protein: recombinant; tags: N-terminal GST; chain copies: 3; dsDNA, one strand shown
# Sequence of HSF1 (Q00613 whole entry): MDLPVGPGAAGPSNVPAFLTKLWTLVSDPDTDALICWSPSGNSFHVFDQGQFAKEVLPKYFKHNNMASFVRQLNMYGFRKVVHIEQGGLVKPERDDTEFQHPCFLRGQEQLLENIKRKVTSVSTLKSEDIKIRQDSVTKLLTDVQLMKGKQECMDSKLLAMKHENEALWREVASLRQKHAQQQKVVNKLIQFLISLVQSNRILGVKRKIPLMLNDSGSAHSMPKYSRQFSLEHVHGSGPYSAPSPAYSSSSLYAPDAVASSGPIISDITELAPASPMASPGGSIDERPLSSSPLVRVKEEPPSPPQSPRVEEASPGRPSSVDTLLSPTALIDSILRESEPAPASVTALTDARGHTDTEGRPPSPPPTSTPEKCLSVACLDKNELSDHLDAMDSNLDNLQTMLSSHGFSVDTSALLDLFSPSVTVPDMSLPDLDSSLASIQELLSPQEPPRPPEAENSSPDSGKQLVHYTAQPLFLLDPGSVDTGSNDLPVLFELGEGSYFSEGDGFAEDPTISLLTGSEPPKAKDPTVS
# Summary of the method: as §1
# [13] = target: T8, SPIC (Homo sapiens, UniProt Q8N5J4 1-248); conditions: protein: recombinant; tags: N-terminal GST; dsDNA, one strand shown
# T8 sequence: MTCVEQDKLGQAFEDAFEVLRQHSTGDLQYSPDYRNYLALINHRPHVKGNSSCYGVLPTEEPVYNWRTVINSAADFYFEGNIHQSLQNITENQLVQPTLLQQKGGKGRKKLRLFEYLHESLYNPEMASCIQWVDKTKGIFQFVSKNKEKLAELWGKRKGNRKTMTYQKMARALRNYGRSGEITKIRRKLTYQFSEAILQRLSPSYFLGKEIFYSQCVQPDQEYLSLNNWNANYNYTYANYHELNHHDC
# Summary of the method: as §1
# [14] = target: ELF4 (Homo sapiens, UniProt Q99607 1-663); conditions: protein: recombinant; tags: N-terminal GST; dsDNA, one strand shown
# Sequence of ELF4 (Q99607 whole entry): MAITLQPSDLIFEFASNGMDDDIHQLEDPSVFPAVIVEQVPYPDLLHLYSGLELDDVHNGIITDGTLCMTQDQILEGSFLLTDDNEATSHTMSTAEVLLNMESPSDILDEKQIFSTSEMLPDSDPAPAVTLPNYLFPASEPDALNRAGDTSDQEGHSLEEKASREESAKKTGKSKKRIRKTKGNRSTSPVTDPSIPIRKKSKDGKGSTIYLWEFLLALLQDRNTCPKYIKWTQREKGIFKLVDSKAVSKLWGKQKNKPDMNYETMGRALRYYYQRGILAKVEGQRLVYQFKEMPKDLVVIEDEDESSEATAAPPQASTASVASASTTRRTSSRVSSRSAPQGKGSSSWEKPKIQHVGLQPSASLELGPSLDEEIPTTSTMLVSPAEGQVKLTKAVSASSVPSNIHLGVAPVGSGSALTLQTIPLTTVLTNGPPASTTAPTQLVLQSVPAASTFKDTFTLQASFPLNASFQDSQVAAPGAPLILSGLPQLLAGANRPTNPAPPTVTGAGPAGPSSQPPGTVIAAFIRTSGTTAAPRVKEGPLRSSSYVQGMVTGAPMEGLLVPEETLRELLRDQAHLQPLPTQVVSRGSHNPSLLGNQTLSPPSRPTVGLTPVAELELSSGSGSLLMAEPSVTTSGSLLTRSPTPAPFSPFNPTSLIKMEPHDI
# Summary of the method: as §1
# [15] = target: T9, ELK4 (Homo sapiens, UniProt P28324-2 1-405); conditions: protein: recombinant; tags: N-terminal GST; dsDNA, one strand shown
# T9 sequence: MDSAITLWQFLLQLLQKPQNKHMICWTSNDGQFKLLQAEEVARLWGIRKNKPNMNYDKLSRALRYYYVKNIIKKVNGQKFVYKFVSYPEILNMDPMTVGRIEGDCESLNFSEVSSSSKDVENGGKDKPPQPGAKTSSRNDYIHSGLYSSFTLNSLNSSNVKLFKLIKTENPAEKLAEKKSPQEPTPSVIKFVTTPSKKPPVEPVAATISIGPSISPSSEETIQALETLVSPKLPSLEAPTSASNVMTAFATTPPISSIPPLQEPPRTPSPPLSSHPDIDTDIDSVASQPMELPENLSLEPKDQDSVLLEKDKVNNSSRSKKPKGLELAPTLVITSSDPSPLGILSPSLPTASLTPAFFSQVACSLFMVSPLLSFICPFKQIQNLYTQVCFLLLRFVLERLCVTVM
# Summary of the method: as §1
# [16] = target: T10, ETV2 (Homo sapiens, UniProt O00321 1-342); conditions: protein: recombinant; tags: N-terminal GST; dsDNA, one strand shown
# T10 sequence: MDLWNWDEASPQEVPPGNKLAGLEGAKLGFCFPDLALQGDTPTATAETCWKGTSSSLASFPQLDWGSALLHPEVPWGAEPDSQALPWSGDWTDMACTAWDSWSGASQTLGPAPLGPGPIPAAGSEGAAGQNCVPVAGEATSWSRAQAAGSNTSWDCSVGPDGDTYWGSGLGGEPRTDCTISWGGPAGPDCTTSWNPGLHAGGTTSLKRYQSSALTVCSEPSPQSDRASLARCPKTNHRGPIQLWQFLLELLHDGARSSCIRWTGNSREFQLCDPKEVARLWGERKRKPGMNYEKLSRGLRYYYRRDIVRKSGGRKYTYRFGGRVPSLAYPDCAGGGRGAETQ
# Summary of the method: as §1
# [17] = target: T11, ELF3 (Homo sapiens, UniProt P78545 1-371); conditions: protein: recombinant; tags: N-terminal GST; dsDNA, one strand shown
# T11 sequence: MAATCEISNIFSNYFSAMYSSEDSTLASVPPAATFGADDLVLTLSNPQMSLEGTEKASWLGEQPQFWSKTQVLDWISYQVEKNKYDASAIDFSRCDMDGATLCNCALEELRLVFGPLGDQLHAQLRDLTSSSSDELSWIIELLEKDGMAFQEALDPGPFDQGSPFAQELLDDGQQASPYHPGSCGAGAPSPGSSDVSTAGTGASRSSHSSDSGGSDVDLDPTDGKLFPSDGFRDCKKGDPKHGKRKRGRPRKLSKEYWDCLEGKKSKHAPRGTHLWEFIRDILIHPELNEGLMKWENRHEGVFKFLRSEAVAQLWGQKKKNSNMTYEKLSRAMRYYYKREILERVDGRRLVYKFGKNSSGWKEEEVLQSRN
# Summary of the method: as §1
# [18] = target: CRX (Homo sapiens, UniProt O43186 1-299); conditions: protein: recombinant; tags: N-terminal GST; dsDNA, one strand shown
# Sequence of CRX (O43186 whole entry): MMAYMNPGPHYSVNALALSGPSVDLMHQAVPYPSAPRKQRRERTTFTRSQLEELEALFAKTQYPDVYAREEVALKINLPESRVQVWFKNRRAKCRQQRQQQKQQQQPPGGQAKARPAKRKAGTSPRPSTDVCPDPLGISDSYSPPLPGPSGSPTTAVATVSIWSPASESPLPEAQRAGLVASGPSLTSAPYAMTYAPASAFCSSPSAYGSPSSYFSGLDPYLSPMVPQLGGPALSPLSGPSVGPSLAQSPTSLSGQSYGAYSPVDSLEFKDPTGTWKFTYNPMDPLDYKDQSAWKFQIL
# Summary of the method: as §1
# [19] = target: ETV1 (Homo sapiens, UniProt P50549 1-477); conditions: protein: recombinant; tags: N-terminal GST; dsDNA, one strand shown
# Sequence of ETV1 (P50549 whole entry): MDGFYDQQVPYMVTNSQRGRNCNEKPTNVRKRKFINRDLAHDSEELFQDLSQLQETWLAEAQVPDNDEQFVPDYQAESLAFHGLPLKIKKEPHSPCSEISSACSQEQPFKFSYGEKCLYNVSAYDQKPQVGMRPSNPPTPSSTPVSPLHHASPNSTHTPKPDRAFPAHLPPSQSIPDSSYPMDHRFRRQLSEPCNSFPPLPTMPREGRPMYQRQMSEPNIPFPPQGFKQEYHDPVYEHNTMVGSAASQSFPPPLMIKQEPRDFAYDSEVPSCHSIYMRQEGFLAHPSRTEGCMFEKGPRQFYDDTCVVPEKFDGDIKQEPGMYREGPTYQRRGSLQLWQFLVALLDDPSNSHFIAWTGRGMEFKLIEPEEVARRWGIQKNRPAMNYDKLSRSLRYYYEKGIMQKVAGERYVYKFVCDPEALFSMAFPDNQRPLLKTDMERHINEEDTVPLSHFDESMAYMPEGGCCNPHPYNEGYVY
# Summary of the method: as §1
sequence,measurement,setting,value
TATAAA,binding signal,[1],"1.17 fold enrichment (6-mer frequency, TF over GST control)"
same,binding signal,[2],"1.29 fold enrichment (6-mer frequency, TF over GST control)"
same,binding signal,[3],"1.21 fold enrichment (6-mer frequency, TF over GST control)"
same,binding signal,[4],"1.18 fold enrichment (6-mer frequency, TF over GST control)"
same,binding signal,[5],"1.21 fold enrichment (6-mer frequency, TF over GST control)"
same,binding signal,[6],"1.28 fold enrichment (6-mer frequency, TF over GST control)"
same,binding signal,[7],"1.26 fold enrichment (6-mer frequency, TF over GST control)"
same,binding signal,[8],"1.3 fold enrichment (6-mer frequency, TF over GST control)"
same,binding signal,[9],"1.26 fold enrichment (6-mer frequency, TF over GST control)"
same,binding signal,[10],"1.16 fold enrichment (6-mer frequency, TF over GST control)"
same,binding signal,[11],"1.18 fold enrichment (6-mer frequency, TF over GST control)"
same,binding signal,[12],"1.47 fold enrichment (6-mer frequency, TF over GST control)"
same,binding signal,[13],"1.26 fold enrichment (6-mer frequency, TF over GST control)"
same,binding signal,[14],"1.23 fold enrichment (6-mer frequency, TF over GST control)"
same,binding signal,[15],"1.32 fold enrichment (6-mer frequency, TF over GST control)"
same,binding signal,[16],"1.2 fold enrichment (6-mer frequency, TF over GST control)"
same,binding signal,[17],"1.33 fold enrichment (6-mer frequency, TF over GST control)"
same,binding signal,[18],"1.85 fold enrichment (6-mer frequency, TF over GST control)"
same,binding signal,[19],"1.16 fold enrichment (6-mer frequency, TF over GST control)"
